# Measurements taken from PubChem BioAssay.
# A number with no mark means an inactive call. The rule behind the calls is not given here. Where a SMILES comes first, the peptide text is derived from it. [ ]: non-standard residue; d: D form. ξ: configuration not given here. ξV = CC(C)C(N)C(=O)O
# Target: Pantothenate synthetase (Mycobacterium tuberculosis (strain ATCC 25618 / H37Rv)) (UniProt P9WIL5)
# Test: Recombinant Mtb pantothenate synthetase (PanC) inhibitors, coupled enzyme, confirmatory (AID 375);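 note: 0% = full reaction with vehicle and 100% = no enzyme background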
# Settings: coupled enzyme assay; at 10 µM, hits give high values
# Sequence of Pantothenate synthetase (Mycobacterium tuberculosis (strain ATCC 25618 / H37Rv)) (P9WIL5 whole entry, looked up): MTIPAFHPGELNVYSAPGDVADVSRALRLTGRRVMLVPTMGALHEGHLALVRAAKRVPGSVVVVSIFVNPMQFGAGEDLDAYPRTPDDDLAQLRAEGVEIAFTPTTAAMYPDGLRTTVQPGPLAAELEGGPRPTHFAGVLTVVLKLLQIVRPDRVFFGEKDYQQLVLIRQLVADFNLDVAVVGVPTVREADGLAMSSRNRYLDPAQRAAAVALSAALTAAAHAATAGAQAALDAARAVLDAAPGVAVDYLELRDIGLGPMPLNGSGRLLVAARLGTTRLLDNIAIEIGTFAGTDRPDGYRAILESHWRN
row,SMILES,inhibition [%]
1,Nc1nnc(SCCOc2ccccc2)s1,3
2,COc1ccccc1CNC(=O)CCn1c(=O)[nH]c2ccsc2c1=O,2
3,CCN(Cc1nc2ccccc2c(=O)[nH]1)Cc1cc(=O)oc2cc(C)c(C)cc12,0
4,Cn1c(=O)c2c(-c3ccccc3)n(CCCN3CCOCC3)cc2n(C)c1=O,0
5,CCOc1cccc(C(=O)N(Cc2ccc(F)cc2)C2CCS(=O)(=O)C2)c1 (stereo not drawn),3
6,CCOC(=O)N1CCN(C(=O)COc2cc(=O)n(C)c3ccccc23)CC1,0
7,O=C(NCCc1cccc(Cl)c1)c1cccnc1,12
8,COc1cccc(-c2noc(-c3cccs3)n2)c1,1
9,CCC(C)(C(=O)NC1CCCC1)N(C(=O)c1cnccn1)c1c(C)n(C)n(-c2ccccc2)c1=O (stereo not drawn),0
10,Cc1cc(Cl)ccc1OCCCC(=O)NO,0
11,Cc1cccn2c(=O)c3cc(C(=O)N4CCCc5ccccc54)n(C)c3nc12,0
12,Cc1ccc(S(=O)(=O)N2CCN(c3nc(C)nc4sc(C)c(C)c34)CC2)cc1,2
13,CCC(=NC(C)c1ccccc1)c1c(O)n(C)c(=O)n(C)c1=O (stereo not drawn),0
14,CCc1nnc(NC(=O)C2CCCN2S(=O)(=O)c2ccc(C)cc2)s1 (stereo not drawn),2
15,COc1ccccc1NC(=O)C1(C)Cc2ccccc2C(=O)O1 (stereo not drawn),0
16,COc1ccccc1-n1nnnc1SCc1ccccc1,3
17,CC1(C)Cc2c(sc3c2C2=NCCN2C=N3)CO1,0
18,Cn1c(=O)[nH]c(=O)c2c1nc(NCCCn1ccnc1)n2Cc1ccccc1,0
19,CCCCc1cc2c(c(NC(C)=O)n1)c(=O)oc1ccccc12,0
20,O=C(CCN1C(=O)c2ccccc2C1=O)OCN1C(=O)c2ccccc2C1=O,5
21,Cc1ccc(C2C3CN(C(C)C)CC=C3C(C#N)=C(N)C2(C#N)C#N)cc1 (stereo not drawn),0
22,COc1cccc(/C(O)=C2/C(=O)C(=O)N(CCN3CCOCC3)C2c2cccnc2)c1 (stereo not drawn),1
23,N#CC1=C(N)N2C(=C(C#N)C13CCCCC3)SC1CCCCC12O (stereo not drawn),0
24,CC(C)OC(=O)c1cccc(C(=O)O)n1,4
25,CCCOc1ccc(S(=O)(=O)NCCCN2CCOCC2)c2ccccc12,0
26,O=C(COc1ccccc1)Nc1ccc(-c2nnc(-c3ccco3)o2)cc1,2

row,SMILES,inhibition [%]
1,Cc1ccc(-n2ncc3c(N4CCN(c5ccc(F)cc5)CC4)ncnc32)c(C)c1,6
2,O=C(NC1CCCC1)C(c1cccs1)N(Cc1ccco1)C(=O)Cn1nnc(-c2cccs2)n1 (stereo not drawn),0
3,Cc1ccc(S(=O)(=O)NC(=O)c2cc(C)n(CCCn3ccnc3)c2C)cc1,2
4,O=C(CCNS(=O)(=O)c1ccc(Br)s1)N1CCCCC1,0
5,COc1cccc(OC)c1OCCN1CCN(C(=O)c2ccco2)CC1,0
6,COc1cccc(C(c2nnnn2Cc2ccccc2)N2CCN(C(=O)c3ccco3)CC2)c1OC (stereo not drawn),4
7,CC1CCc2cc(F)cc3c(O)c(C(=O)Nc4cnccn4)c(=O)n1c23 (stereo not drawn),0
8,CCCCCC(=O)O[C@]1(C(C)=O)CC[C@H]2[C@@H]3CCC4=CC(=O)CC[C@]4(C)[C@H]3CC[C@@]21C,0
9,CCOc1ccccc1NC(=O)N1C2CCCC1CC(NC(=O)C1CC1)C2 (stereo not drawn),6
10,CCN(CC)S(=O)(=O)c1ccc(NC(=O)Cn2cnc3ccccc3c2=O)cc1,0
11,Cc1ccc(S(=O)(=O)N(CC(=O)NCc2ccco2)Cc2ccccc2F)cc1,0
12,COc1ccc(C)cc1C(=O)CCC(=O)Nc1ccccc1N1CCOCC1,2
13,O=C(Nc1ccccc1-c1nc2ccccc2o1)c1ccc2c(c1)OCCO2,5
14,CN1C(=O)CC(N2CCC(C(N)=O)(N3CCCCC3)CC2)C1=O (stereo not drawn),0
15,O=C(O)CC1Sc2nc3ccccc3n2C1=O (stereo not drawn),0
16,CC(NCCC(c1ccccc1)c1ccccc1)c1ccccc1 (stereo not drawn),0
17,Cc1cc2nc(C3CCN(CC4COc5ccccc5O4)CC3)[nH]c2cc1C (stereo not drawn),6
18,Cc1nnc(SCC(=O)NCCN2C(=O)CSC2=O)s1,7
19,Cc1nc(SCC#N)c2c(C)c(C)sc2n1,0
20,CN(C(=O)C1CCCO1)c1nnc(-c2ccncc2)s1 (stereo not drawn),1
21,CCc1nnc(NC(=O)c2ccc(S(=O)(=O)NC3CCCCC3)cc2)s1,0
22,CN(CC(=O)Nc1ccc(F)c(Cl)c1)S(=O)(=O)c1cccc2nsnc12,0
23,COC(=O)CNC(=O)COC(=O)c1cc(Cl)cc(Cl)c1N,0
24,CCn1c(=O)c(C(=O)Nc2cccnc2)c(O)c2ccccc21,0
25,CSc1nc(C)cc(OCC(=O)N2CCOCC2)n1,0
26,Cc1ccc(-c2c3c(=O)n(C)c(=O)n(C)c3cn2CCCN2CCOCC2)cc1,9

row,SMILES,inhibition [%]
1,CC(C)OC(=O)CSc1nnc(-c2ccco2)n1N,0
2,NS(=O)(=O)c1ccc(NCc2c(F)cccc2Cl)cc1,2
3,CN(CC(=O)N1CCN(c2ccc(F)cc2)CC1)S(=O)(=O)c1ccc(F)cc1,0
4,Cc1ccc(-c2cc(C(F)F)nc(NCc3cccnc3)n2)cc1,0
5,O=C(Cn1cnc2c(nnn2Cc2ccccc2)c1=O)c1ccc(Cl)cc1,5
6,CCN(CCNC(=O)CS(=O)(=O)Cc1nc(-c2cccc(OC)c2)oc1C)c1ccccc1,0
7,COc1ccc(NC(=O)CSc2nnc(-c3ccccc3)n2N)cc1,0
8,COC(=O)c1ccc(COC(=O)c2c(C)nn(Cc3ccccc3Cl)c2Cl)o1,0
9,CC1CCN(C(=O)CSc2nc3c(cnn3-c3ccccc3)c(=O)[nH]2)CC1,0
10,CN1C(=O)C2(NCCc3c2[nH]c2ccccc32)c2ccccc21 (stereo not drawn),1
11,Cc1cc(C)cc(N2C(=O)CC(N3CCOCC3)C2=O)c1 (stereo not drawn),0
12,CCCc1nnc(NC(=O)CCC(=O)N2CCN(CCOc3ccc(C)cc3)CC2)s1,5
13,COc1ccccc1OCC(=O)Nc1cccc(-c2nc3ccccc3o2)c1,0
14,COc1ccc(-c2noc(CSc3nc4ccccc4c(=O)n3-c3ccccc3)n2)cc1OC,1
15,Cc1cccc(C)c1NC(=O)c1cc(S(=O)(=O)N2CCOCC2)ccc1F,0
16,CCN(C(=O)c1ccnc(C(C)(C)C)c1)c1ccccc1,0
17,Cn1c(=O)[nH]c(=O)c2c1nc(N1CCc3ccccc3C1)n2CCSc1nc2ccccc2s1,4
18,CN(Cc1nc(-c2ccncc2)no1)S(=O)(=O)c1ccc(Br)cc1,2
19,COc1ccc(NC(=O)CCS(=O)(=O)c2ccc(OC)cc2)cc1,0
20,CCCCSc1cc(C)nc2ncnn12,0
21,N#CC1(c2ccccc2)CCC(=NO)CC1 (stereo not drawn),0
22,Cc1ccc(-c2nnc3ccc(SCC(=O)NCc4ccco4)nn23)cc1,0
23,COC(=O)c1ccccc1OCC(=O)NC1CCCCC1,0
24,CCSc1nnc(NC(=O)c2cc(C)oc2C)s1,11
25,NC(=O)C1(N2CCCCC2)CCN(C2CC(=O)N(Cc3cccs3)C2=O)CC1 (stereo not drawn),0
26,CCCCSc1nc(CCC)cc(=O)[nH]1,0

row,SMILES,inhibition [%]
1,Cc1ccc(Cl)cc1N1CCN(C(=O)c2cn(C)c(=O)c3c2c2ccccc2n3C)CC1,3
2,Cc1ccc(Nc2nnns2)cc1C,4
3,CC(C)(C)n1ncc2c(=O)n(CC(=O)c3ccccc3)cnc21,0
4,CC(C)CC(=O)Nc1ccccc1-c1nnn(CC(=O)N2CCOCC2)n1,0
5,Cc1ccc(OCC(=O)N2CCN(C(=O)CCC3CCCC3)CC2)cc1,0
6,CC(=O)NC(C(=O)NCC(N)=O)C(C)C (stereo not drawn) (Ac-[ξV]-Gly-NH2),0
7,c1cnc(NCCNc2ncccn2)nc1,0
8,COc1ccc(C2N(C(=O)c3ccccc3)CCN2C(=O)c2ccccc2)cc1,0
9,COc1ccccc1S(=O)(=O)Cc1ccc(C(=O)N2CCOCC2)o1,0
10,Cc1cc(C)nc(N2CCC(C(=O)Nc3ccc(Oc4ccccc4)cc3)CC2)n1,0
11,COc1ccccc1NC(=O)c1nnn(CC(=O)Nc2ccccc2)c1N,1
12,Cc1cc(C)nc(NC(=O)c2ccc(OC(C)C)cc2)n1,0
13,CCCC1c2ccc(C)n2CCN1C(=O)Nc1ccccc1Cl (stereo not drawn),1
14,Nc1nnnn1/N=C/c1ccccc1OCc1ccccc1,0
15,CC1C(O)=C(c2nc3ccccc3[nH]2)C(=N)N1c1ccccc1 (stereo not drawn),9
16,Cc1ccc(Cn2c(=O)c3ccccc3n3c(CCC(=O)O)nnc23)cc1,0
17,Cc1[nH]c2ccccc2c(=O)c1CN(C)Cc1ccccc1,6
18,COc1cc(C(=O)N(C)c2nnc(-c3cccnc3)s2)cc(OC)c1OC,0
19,C/C(N)=C(\C#N)C(=O)NCCc1ccccn1,0
20,COc1ccc(-n2ccnc2SCC(=O)NCc2ccc3c(c2)OCO3)cc1,1
21,COC(=O)c1c(-c2cccs2)csc1NC(=O)CN1CCOCC1,0
22,COc1ccc(NC(=O)Cn2nnc(-c3ccccc3N)n2)cc1OC,0
23,CCC(=O)Oc1ccc(C(CC)C(CC)c2ccc(OC(=O)CC)cc2)cc1 (stereo not drawn),0
24,C=CCSC1=C(C#N)C(c2ccccc2Cl)CC(=O)N1 (stereo not drawn),0
25,CC(C)CCn1c(=O)c2ccccc2n2c(CN(C)Cc3ccccc3)nnc12,0
